Laboratory results reported in PubChem BioAssay (NCATS).
Results filed as inconclusive are left out. Active and inactive are the calls of the source. Unless noted, calls come from the whole dose curve; as a rule, active = well fitted curve in the direction sought with a large enough effect; inconclusive = small, poorly fitted or top-dose-only effect, or another doubt; inactive = no such curve, though single readings can be large; an effect the other way counts as inactive or inconclusive.

How the values were obtained:
[1] = target: Cytochrome P450 3A4 (Homo sapiens) (UniProt P08684); test: qHTS Assay for Inhibitors and Substrates of Cytochrome P450 3A4 (AID 884); note: potency is the fitted concentration of half-maximal effect; nearly all actives have a fitted effect of over 50% in size
Cytochrome P450 3A4 (Homo sapiens), sequence (P08684 whole entry, looked up): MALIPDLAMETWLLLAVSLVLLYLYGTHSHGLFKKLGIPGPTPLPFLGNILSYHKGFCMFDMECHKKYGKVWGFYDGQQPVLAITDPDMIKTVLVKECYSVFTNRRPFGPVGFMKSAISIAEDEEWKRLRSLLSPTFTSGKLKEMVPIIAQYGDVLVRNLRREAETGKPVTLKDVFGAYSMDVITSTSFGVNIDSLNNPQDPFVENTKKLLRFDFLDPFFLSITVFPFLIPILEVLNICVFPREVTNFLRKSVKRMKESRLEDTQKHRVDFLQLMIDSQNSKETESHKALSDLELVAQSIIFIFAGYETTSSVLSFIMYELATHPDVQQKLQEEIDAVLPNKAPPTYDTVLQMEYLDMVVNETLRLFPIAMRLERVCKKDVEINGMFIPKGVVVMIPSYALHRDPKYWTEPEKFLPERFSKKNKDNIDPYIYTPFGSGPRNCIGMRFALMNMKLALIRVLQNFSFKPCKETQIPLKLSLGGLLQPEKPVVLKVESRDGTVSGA
Method in brief: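 Luminescent readout of luciferin produced by CYP3A4 (20 nM) dealkylation of Luciferin-PPXE, 25 uM (its KM). NADPH-driven reaction ran 60 min at RT after 10 min compound preincubation; data scaled to 57 uM ketoconazole as 100% inhibition.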

[2] = target: Cytochrome P450 3A4 (Homo sapiens) (UniProt P08684); test: qHTS Assay for Activators of Cytochrome P450 3A4 (AID 885); note: nearly all actives have a fitted effect of over 65% in size
Method in brief: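 Activators are scored by enhanced luminescence from CYP3A4 conversion of luciferin-PPXE (25uM, equal to KM) to luciferin, after 60 min at RT with an NADPH-regenerating system.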

[3] = Confirmation and Secondary Assay for Modulators of Hemoglobin Beta Chain Splicing at IVS2 654 locus (AID 910);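 note: HeLa cells stably carrying EGFP split by mutant beta-globin IVS2-654 intron; % of control where 0% means no effect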
Method in brief: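 HeLa cells stably expressing EGFP interrupted by β-globin IVS2-654 intron, seeded overnight in Opti-MEM/2% FCS, then treated 2 days at 37 °C. Restored splicing read as total peak GFP intensity per well by laser scanning cytometry (488 nm excitation, 500–520 nm emission); 500 nM antisense PNA as control.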

[4] = target: Ubiquitin carboxyl-terminal hydrolase 1 (Homo sapiens) (UniProt O94782); test: Inhibitors of USP1/UAF1: Pilot qHTS (AID 504865); note: potency is the fitted concentration of half-maximal effect; nearly all actives have a fitted effect of over 35% in size
Ubiquitin carboxyl-terminal hydrolase 1 (Homo sapiens), sequence (O94782 whole entry, looked up): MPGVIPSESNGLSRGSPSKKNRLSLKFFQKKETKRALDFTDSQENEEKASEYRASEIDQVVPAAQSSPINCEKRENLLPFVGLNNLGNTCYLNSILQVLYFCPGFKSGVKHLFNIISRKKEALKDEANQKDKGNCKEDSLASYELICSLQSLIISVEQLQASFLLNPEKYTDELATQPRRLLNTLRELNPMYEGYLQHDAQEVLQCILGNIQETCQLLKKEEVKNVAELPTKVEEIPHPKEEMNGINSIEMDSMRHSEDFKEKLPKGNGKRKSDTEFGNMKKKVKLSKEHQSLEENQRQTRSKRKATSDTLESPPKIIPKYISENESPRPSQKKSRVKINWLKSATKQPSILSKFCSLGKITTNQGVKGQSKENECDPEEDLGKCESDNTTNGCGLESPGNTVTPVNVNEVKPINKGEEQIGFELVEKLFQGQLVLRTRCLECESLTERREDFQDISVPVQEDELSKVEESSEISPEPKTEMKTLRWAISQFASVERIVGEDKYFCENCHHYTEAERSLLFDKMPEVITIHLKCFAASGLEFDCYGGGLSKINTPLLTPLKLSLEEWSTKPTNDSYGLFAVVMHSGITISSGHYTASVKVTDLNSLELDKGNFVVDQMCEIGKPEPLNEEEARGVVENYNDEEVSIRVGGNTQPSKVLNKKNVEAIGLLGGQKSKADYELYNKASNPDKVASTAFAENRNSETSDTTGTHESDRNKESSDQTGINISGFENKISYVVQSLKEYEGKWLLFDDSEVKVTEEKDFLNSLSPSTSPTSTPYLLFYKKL
Method in brief: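 USP1/UAF1 complex (1nM) preincubated with compound 15 min at room temperature, then Ub-Rho substrate (150nM final) added. Fluorescence read kinetically at 480/540 nm, 6 reads every 60 seconds. Buffer: 50mM HEPES pH 7.8, 0.5mM EDTA, 0.1 mg/ml BSA, 1mM TCEP, 0.01% Tween-20.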

[5] = Confirmatory screen GU Rhodamine qHTS for Zika virus inhibitors qHTS (AID 1347157); note: nearly all actives have a fitted effect of over 70% in size; note: potency is the fitted concentration of half-maximal effect;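 for activity change, negative = inhibition: plate controls were no-inhibitor wells for no effect and no-enzyme wells for full effect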
Method in brief: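 Buffer 10 mM Tris-HCl pH 8.0, 0.01% Tween 20. Unlinked protease 25 nM; compound preincubation 15 min, RT, protected from light. Substrate Rhod110, 1.5 microM; ~15% conversion in 15 min.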

[6] = ZIKV-mCherry secondary qHTS for Zika virus inhibitors (AID 1347158); note: top concentration of the series differs between compounds
Method in brief: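 Compounds were tested in Vero monkey kidney cells infected with recombinant mCherry-expressing Zika virus at MOI 1 for 48-72 h at 37 °C. Fixed cells were nuclear-stained and imaged, and infection rate was taken as the fraction of mCherry-positive cells.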

[7] = Confirmatory screen NINDS Rhodamine qHTS for Zika virus inhibitors (AID 1347161); note: nearly all actives have a fitted effect of over 60% in size; note: potency is the fitted concentration of half-maximal effect;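 for activity change, negative = inhibition: purified Zika NS2B-NS3 protease with linked NS2B cofactor domain and Rhodamine110 peptide substrate; plate controls were no-inhibitor control for no effect and no-enzyme control for full effect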
Method in brief: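 Purified NS2B-NS3 protease with the NS2B hydrophilic domain joined by a flexible linker (25 nM) in 10 mM Tris-HCl pH 8.0, 0.01% Tween 20, preincubated 15 min at RT with compound; Rhodamine110 peptide substrate 1.5 µM; fluorescence change over 15 min; 4-parameter Hill fit.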

[8] = test system: Zika virus NS2B-NS3 protease (linked); test: 384 well plate NINDS AMC confirmatory qHTS for Zika virus inhibitors (AID 1347163); note: potency is the fitted concentration of half-maximal effect; nearly all actives have a fitted effect of over 50% in size
Method in brief: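 Fluorescence at 355/460 nm was read after 25 minutes of cleavage of 30 microM Ac-VKTGKR-AMC at room temperature, in the dark. Before substrate addition, compounds (up to 1 mM final) sat ~15 minutes with 5, 30 or 60 nM linked protease. Signals were normalized to no-enzyme and no-inhibitor wells.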

[9] = test system: Zika virus NS2B-NS3 protease (linked construct); test: 384 well plate NINDS Rhodamine confirmatory qHTS for Zika virus inhibitors (AID 1347164);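 note: fluorescence from protease cleavage of Ac-LKRR-rhodamine 110 substrate; nearly all actives have a fitted effect of over 65% in size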; note: potency is the fitted concentration of half-maximal effect;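 for activity change, negative = inhibition: top concentration of the series differs between compounds; plate controls were no-inhibitor control for no effect and no-enzyme control for full effect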
Method in brief: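 Linked protease at a final 5 nM, 30 nM or 60 nM was preincubated ~15 min with compounds, then given 10 microM Ac-LKRR-Rhodamine 110. Fluorescence (ex 485/em 538 nm) after 25 min in the dark at room temperature.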

[10] = Tertiary RLuc qRT-PCR qHTS assay for Zika virus inhibitors (AID 1347169); note: top concentration of the series differs between compounds; % is set by controls: 0 for no effect and ±100 for the full control effect; nearly all actives have a fitted effect of over 55% in size
Method in brief: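 Vero cells (1,000 per well) plated overnight at 37 degrees C, treated with compound in DMSO, then infected with recombinant ZIKV-RLuc (Cambodian) at MOI 1-2 for 48-72 hrs. Live-cell Renilla luciferase substrate added; luminescence read after 1-1.5 hrs.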

[11] = target: Rap guanine nucleotide exchange factor 3 (Homo sapiens) (UniProt O95398); test: Confirmatory qHTS for antagonist of cAMP-regulated guanine nucleotide exchange factor 3 (EPAC1) (AID 1645880);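 note: plate controls were DMSO only for no effect and full effect of the ATA control for full effect; nearly all actives have a fitted effect of over 55% in size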
Rap guanine nucleotide exchange factor 3 (Homo sapiens), sequence (O95398 whole entry, looked up): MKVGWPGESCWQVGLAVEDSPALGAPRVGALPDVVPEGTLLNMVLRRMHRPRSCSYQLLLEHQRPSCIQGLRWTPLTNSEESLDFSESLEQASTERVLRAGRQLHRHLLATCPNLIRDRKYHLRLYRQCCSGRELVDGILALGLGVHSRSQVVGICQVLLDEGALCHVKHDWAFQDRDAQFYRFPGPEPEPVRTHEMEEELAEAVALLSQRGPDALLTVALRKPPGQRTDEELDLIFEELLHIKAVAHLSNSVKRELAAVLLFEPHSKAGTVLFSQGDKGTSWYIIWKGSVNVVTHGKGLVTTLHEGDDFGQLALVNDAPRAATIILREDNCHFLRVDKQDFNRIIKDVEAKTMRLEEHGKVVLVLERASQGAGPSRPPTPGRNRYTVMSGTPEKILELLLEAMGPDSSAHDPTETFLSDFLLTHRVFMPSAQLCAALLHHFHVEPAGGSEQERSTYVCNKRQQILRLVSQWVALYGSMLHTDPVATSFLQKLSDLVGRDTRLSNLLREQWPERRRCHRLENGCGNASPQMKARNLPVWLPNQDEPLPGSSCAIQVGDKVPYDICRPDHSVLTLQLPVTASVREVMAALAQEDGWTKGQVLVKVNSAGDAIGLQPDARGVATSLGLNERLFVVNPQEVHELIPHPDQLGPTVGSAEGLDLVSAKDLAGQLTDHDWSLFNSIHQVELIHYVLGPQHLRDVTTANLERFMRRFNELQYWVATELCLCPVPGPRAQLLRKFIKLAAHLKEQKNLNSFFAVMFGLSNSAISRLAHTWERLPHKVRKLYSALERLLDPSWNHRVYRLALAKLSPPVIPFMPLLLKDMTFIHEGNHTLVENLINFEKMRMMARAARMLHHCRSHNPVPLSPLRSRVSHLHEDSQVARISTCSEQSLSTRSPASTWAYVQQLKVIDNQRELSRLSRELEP
Method in brief: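 Released BODIPY-GDP fluoresces less than Rap1-bound BODIPY-GDP; the signal is followed at 480/540 nm at 5-min intervals over 30 min, after 5 min at room temperature. Reactions contain 100 nM EPAC1, 250 nM RAP1B-BODIPY-GDP and 50 uM GDP; results are normalized to ATA and DMSO.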

[12] = target: Rap guanine nucleotide exchange factor 4 (Homo sapiens) (UniProt Q8WZA2); test: Confirmatory qHTS for antagonist of cAMP-regulated guanine nucleotide exchange factor 4 (EPAC2) (AID 1645885); note: % is set by controls: 0 for no effect and ±100 for the full control effect; nearly all actives have a fitted effect of over 25% in size
Rap guanine nucleotide exchange factor 4 (Homo sapiens), sequence (Q8WZA2 whole entry, looked up): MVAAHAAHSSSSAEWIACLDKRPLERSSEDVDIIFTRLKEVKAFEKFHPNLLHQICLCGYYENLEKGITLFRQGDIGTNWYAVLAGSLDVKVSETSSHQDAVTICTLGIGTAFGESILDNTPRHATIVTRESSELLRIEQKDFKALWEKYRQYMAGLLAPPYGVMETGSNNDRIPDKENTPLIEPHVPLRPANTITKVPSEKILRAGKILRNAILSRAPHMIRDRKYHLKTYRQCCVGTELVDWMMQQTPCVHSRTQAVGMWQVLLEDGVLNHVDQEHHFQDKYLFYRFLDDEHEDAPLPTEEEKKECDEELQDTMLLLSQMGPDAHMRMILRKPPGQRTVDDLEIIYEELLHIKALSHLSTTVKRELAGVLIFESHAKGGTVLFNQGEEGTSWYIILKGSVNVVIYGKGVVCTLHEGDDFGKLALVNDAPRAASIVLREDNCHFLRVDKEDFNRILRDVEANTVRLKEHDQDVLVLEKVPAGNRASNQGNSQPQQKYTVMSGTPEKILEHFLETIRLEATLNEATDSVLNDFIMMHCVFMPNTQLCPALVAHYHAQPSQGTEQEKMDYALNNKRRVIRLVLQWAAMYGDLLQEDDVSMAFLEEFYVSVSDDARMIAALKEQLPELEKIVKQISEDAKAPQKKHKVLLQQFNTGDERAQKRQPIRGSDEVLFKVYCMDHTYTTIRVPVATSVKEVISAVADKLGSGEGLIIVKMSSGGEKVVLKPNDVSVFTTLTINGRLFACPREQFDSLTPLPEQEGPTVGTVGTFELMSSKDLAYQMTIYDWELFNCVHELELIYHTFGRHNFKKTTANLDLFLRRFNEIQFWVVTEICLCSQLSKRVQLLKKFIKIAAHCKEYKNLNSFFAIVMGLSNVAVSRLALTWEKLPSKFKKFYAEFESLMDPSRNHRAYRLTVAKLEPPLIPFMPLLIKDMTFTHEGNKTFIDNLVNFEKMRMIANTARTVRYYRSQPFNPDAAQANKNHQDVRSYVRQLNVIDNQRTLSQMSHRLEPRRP

[13] = target: Rap guanine nucleotide exchange factor 3 (Homo sapiens) (UniProt O95398); test: Counterscreen qHTS for antagonist of cAMP-regulated guanine nucleotide exchange factor 3 (EPAC1) (AID 1645888); note: % of control where 0% means no effect
Method in brief: (§1)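 Rap1B–BODIPY-GDP (250 nM) with 50 uM GDP; compounds pin-transferred to 9.74 nM–152 uM final (activator) or from 7.32 nM upwards (inhibitor). Fluorescence Ex/Em 480/540 nm read at 5 and 30 min, then after adding cAMP or buffer, at room temperature.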

[14] = target: Rap guanine nucleotide exchange factor 3 (Homo sapiens) (UniProt O95398); test: Counterscreen qHTS for agonist of cAMP-regulated guanine nucleotide exchange factor 3 (EPAC1) (AID 1645889); note: potency is the fitted concentration of half-maximal effect; nearly all actives have a fitted effect of over 40% in size
Method in brief: as §1

[15] = Confirmation and Secondary Assay for Modulators of Hemoglobin Beta Chain Splicing at IVS2 705 locus (AID 930);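 note: HeLa cells stably expressing the EGFP-705 splicing reporter; GFP fluorescence per well restored by corrected splicing of the IVS2-705 intron in EGFP; % of control where 0% means no effect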
Method in brief: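 Secondary splice-site specificity test uses HeLa expressing CMV-driven EGFP interrupted by IVS2-705; cells were treated 2 days at 37C with 500 nM antisense PNA as positive control.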

[16] = qHTS Assay for Lipid Storage Modulators (AID 1519; calls by dose curve; for activity change, negative = inhibition: % is set by controls: 0 for no effect and ±100 for the full control effect); conditions: Drosophila S3 cells, BODIPY lipid droplet/cell ratio, laser cytometry, cells loaded with oleic acid
Method in brief: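 Cells seeded at 5,000 per well were treated with compounds over a concentration series and loaded with oleic acid (400 uM, as added). Lipid droplet fluorescence (488 nm excitation, 500-530 nm channel) was read by laser-scanning cytometry and normalized to 20 uM Triacsin C.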

O=c1cc(-c2cc(O)c(O)c(O)c2)oc2cc(O)cc(O)c12
active: Potency [1] 20 µM | Potency [4] 35.5 µM | Potency [5] 44.7 µM | Potency [7] 31.6 µM | Potency [8] 63.1 µM
inactive: Potency [2] | outcome [3] | Potency [6] | Potency [9] | Potency [10]

O=C(O)c1ccccc1-c1c2cc(I)c(=O)c(I)c-2oc2c(I)c(O)c(I)cc12
active: Potency [5] 14.1 µM | Potency [7] 3.16 µM | Potency [8] 56.2 µM | Potency [14] 7.08 µM
inactive: Potency [6] | Potency [9] | Potency [10] | Potency [11] | activity change, negative = inhibition [12] 12.6% [at 12.7 µM] | activity change, negative = inhibition [13] 212% [at 30.8 µM]

O=c1c(O)cc(C2Oc3cc(O)cc(O)c3CC2O)cc2c(C3Oc4cc(O)cc(O)c4CC3O)cc(O)c(O)c12 (centres undefined)
active: Potency [1] 15.8 µM | Potency [4] 35.5 µM | Potency [5] 12.6 µM | Potency [7] 20 µM | Potency [8] 7.94 µM
13.9%: max response ([16]; measured here: cell count channel max response)
27.3%: max response ([16]; measured here: lipid channel max response)
inactive: Potency [2] | outcome [3] | outcome [15] | activity change, negative = inhibition ([16]; at 57.5 µM (top of the series)) 11.1% | Potency [6] | Potency [9]

O=C(Nc1ccccc1C(=O)OCc1cc(=O)n2nc(C3CC3)sc2n1)c1cccc(F)c1
inactive: Potency [5] | Potency [7] | Potency [10]

CCOC(=O)c1ccc(CN(Cc2ccc(F)cc2)S(=O)(=O)c2cc(C(=O)Nc3cccc(C(F)(F)F)c3)ccc2F)cc1
inactive: Potency [5] | Potency [7]

CCOC(=O)c1ccc(N2C(=O)c3n[nH]c(-c4cccs4)c3C2c2ccc(Cl)cc2Cl)cc1 (centres undefined)
active: Potency [5] 31.6 µM | Potency [7] 25.1 µM | Potency [9] 44.7 µM

O=C(Nc1c(C(=O)O)oc2ccccc12)c1ccc(C(F)(F)F)cc1
inactive: Potency [6]
active: Potency [5] 15.8 µM | Potency [7] 25.1 µM | Potency [8] 316 µM | Potency [9] 100 µM

COC(=O)c1ccc([C@H]2Nc3ccc(S(=O)(=O)Nc4cccc(C)c4)cc3[C@H]3C=CC[C@H]32)cc1
inactive: Potency [6] | Potency [10]
active: Potency [5] 25.1 µM | Potency [7] 25.1 µM | Potency [8] 141 µM | Potency [9] 158 µM

N#C/C(=C\c1ccc(-c2cc(Cl)ccc2Cl)o1)C(=O)Nc1ccccc1C(=O)O
inactive: Potency [10]
active: Potency [5] 3.16 µM | Potency [7] 6.31 µM | Potency [8] 20 µM

O=S(=O)(Nc1ccc(Cl)cc1)c1ccc(NS(=O)(=O)c2ccc3c(c2)OCCO3)cc1
active: Potency [5] 44.7 µM | Potency [7] 35.5 µM | Potency [9] 31.6 µM
